# “And” between values parts separate entries of the source, which are not always exact repeats. Equal values may be shown once. In all, about 220,000 compounds went through this assay and about 16,000 (7.3%) were called active. Roughly 25% stayed inconclusive and do not appear here. Shown is part of a subset that was picked to be rich in actives. Values without a mark were called inactive. Calls come from the whole dose curve; as a rule, active = well fitted inhibition curve with a large enough effect (not every such curve was filed as active); inconclusive = small, poorly fitted or top-dose-only effect, or another doubt; inactive = no such curve, though single readings can be large or run the other way.
# Molecular target: Aldehyde dehydrogenase 1A1 (Homo sapiens) (UniProt P00352)
# Test: qHTS Assay for Inhibitors of Aldehyde Dehydrogenase 1 (ALDH1A1);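 for activity, negative = inhibition: plate controls were no enzyme wells and a reference inhibitor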
# Conditions: Purified ALDH1A1, NADH fluorescence, propionaldehyde substrate; series mostly up to 75.3 µM; activity, negative = inhibition: at the top concentration
# Potency is the fitted concentration of half-maximal effect.
# Aldehyde dehydrogenase 1A1 (Homo sapiens), sequence (P00352 whole entry, looked up): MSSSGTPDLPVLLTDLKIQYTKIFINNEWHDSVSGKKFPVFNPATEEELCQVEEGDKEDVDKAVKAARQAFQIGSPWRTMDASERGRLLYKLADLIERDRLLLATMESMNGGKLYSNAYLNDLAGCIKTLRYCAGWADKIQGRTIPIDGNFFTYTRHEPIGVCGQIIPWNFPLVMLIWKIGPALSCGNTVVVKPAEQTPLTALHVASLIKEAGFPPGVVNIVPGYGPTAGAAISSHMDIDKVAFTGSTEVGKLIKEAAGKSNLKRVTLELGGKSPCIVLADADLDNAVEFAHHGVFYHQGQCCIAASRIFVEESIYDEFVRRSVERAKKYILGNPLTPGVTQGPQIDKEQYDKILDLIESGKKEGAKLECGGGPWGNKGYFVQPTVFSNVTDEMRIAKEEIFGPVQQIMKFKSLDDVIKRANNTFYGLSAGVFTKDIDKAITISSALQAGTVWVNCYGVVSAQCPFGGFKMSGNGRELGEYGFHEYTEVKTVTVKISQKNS
Compound,"activity, negative = inhibition",Potency
CCc1ccccc1N1CN(Cc2ccco2)CNC1=S,9.78%,
Cc1cccc(NC(=O)CSc2nc3[nH]ncc3c(=O)[nH]2)c1,6.36%,
O=C(COC(=O)CC1CC2CCC1C2)NC(=O)NC1CCCC1 (stereo not drawn),-3.73%,
S=C(NNC(=S)NC1CC2C=CC1C2)NC1CC2C=CC1C2 (stereo not drawn),,12.6 µM (active)
CCn1cnc2scc(-c3ccc(C)c(C)c3)c2c1=O,-6.88%,
Cc1ccc(C(=O)NC(=S)NCCN2CCOCC2)cc1,5.75%,
COc1ccc(C(=O)N/N=c2\oc3ccccc3cc2C(N)=O)cc1,-1.79%,
COc1ccc(N2C(=O)C(CC(=O)Nc3ccc(F)cc3)N(CCc3cccs3)C2=O)cc1 (stereo not drawn),-2.98%,
O=c1c2ccccc2nnn1CSc1nnnn1-c1ccccc1,-10.9%,
COc1ccc(C2CC(c3ccccc3)=NN2C(=O)COC(=O)COc2ccccc2)cc1 (stereo not drawn),-9.93%,
CCCn1c(=O)c2ccccc2n2c(SCC(=O)/C(C#N)=C(\C)N)nnc12,1.09%,
O=C(N/N=C/c1ccco1)c1ccc(NC(=O)C2CC2)cc1,-3.27%,
Nc1ccc(S(=O)(=O)Nc2nccc(/C=C/c3ccc(Br)s3)n2)cc1,-11.9%,
CC1CCN(C(=S)NC2CC3CCC2C3)CC1 (stereo not drawn),0.0397%,
O=C(NC1CCCCC1)c1cc([N+](=O)[O-])ccc1N1CCOCC1,-8.05%,
O=c1ccn([C@@H]2O[C@H](COP(=O)(O)OP(=O)(O)OP(=O)(O)O)[C@@H](O)[C@H]2O)c(=O)[nH]1,6.39%,
O=C(NCC(=O)N(CC1CCCO1)C(C(=O)NC1CCCCC1)c1ccccc1)c1ccco1 (stereo not drawn),-5.06%,
CN(C)c1ccc(/C=C/C(=O)c2ccc(O)cc2)cc1[N+](=O)[O-],,17.8 µM (active)
Oc1c(C(c2ccccn2)N2CCOCC2)ccc2cccnc12 (stereo not drawn),3.47%,
COc1ccc(N2C(=O)C(Cc3ccccc3)NC2=S)cc1 (stereo not drawn),14.4%,
CC(=O)COc1ccc2c(-c3ccccc3)cc(=O)oc2c1,,6.31 µM (active)
C=CCOc1c(CNn2cn[nH]c2=S)cccc1OC,4.16%,

Compound,"activity, negative = inhibition",Potency
O=C(O)C1CC=CCC1C(=O)Nc1ccccc1C(=O)N1CCN(c2ccccc2)CC1 (stereo not drawn),3.98%,
Cc1ccc(NC(=S)N(Cc2ccco2)C(C)c2cccs2)cc1 (stereo not drawn),9.71%,
O=C1C(Cl)=C(N2CCOCC2)C(=O)N1c1ccccc1,-8.32%,
CCn1c(SCc2cc(=O)n3ccsc3n2)nc2ccccc21,9.12%,
CSc1ccccc1NC(=O)Cc1ccc(Br)cc1,5.36%,
COc1ccc(C(=O)NC(=S)Nc2ccccc2N2CCN(S(C)(=O)=O)CC2)cc1OC,,0.501 µM (active)
Cc1ccc(S(=O)(=O)NCC(C)NS(C)(=O)=O)cc1 (stereo not drawn),,14.1 µM (active)
CC(=O)c1cnc(SCC(=O)O)nc1C,6.8%,
COc1ccc(C2C(C(=O)Nc3ccccc3OC)=C(C)Nc3nnnn32)c(OC)c1 (stereo not drawn),-14.3%,
CCOc1ccc2nc(/N=C/c3nc(-c4ccccc4)oc3O)sc2c1,-2.59%,
Cc1ccccc1C1CC(c2cccs2)=NN1S(C)(=O)=O (stereo not drawn),-3.89%,
O=C1c2ccccc2C(=O)N1c1ccccc1S(=O)C(F)(F)F (stereo not drawn),12.6%,
O=C(Cl)c1ccccc1[N+](=O)[O-],0.329%,
C=CCN1c2ccccc2[C@]23C[C@@H](C(=O)OC)N(S(=O)(=O)c4ccc([N+](=O)[O-])cc4)C2=NC(C(=O)OC)=C(C(=O)OC)[C@H]13,-3.11% [at 13.5 µM],
O=C(C1CCN(S(=O)(=O)c2ccc(Br)s2)CC1)N1CCN(C2CCCCC2)CC1,-12.8%,
CC(=O)c1ccc(NC(=O)C(C)NCc2ccc(Cl)cc2)cc1 (stereo not drawn),1.47%,
O=C(c1cccnc1)N(c1cc2sc(=O)oc2c2ccccc12)S(=O)(=O)c1ccccc1,,10 µM (active)
CCOC(=O)CCNC(=O)N1CCCC(C(=O)c2ccccc2SC)C1 (stereo not drawn),5.76%,
CC1(C)Cc2cccc(OCC(=O)N3CCN(c4ccc([N+](=O)[O-])cc4)CC3)c2O1,,10 µM (active)
CC(=O)C1C(c2ccc(Cl)cc2)c2c(n[nH]c2C)CC1(C)O (stereo not drawn),2.01%,
C/C(=N/NC(=O)C1COc2ccccc2O1)c1ccco1 (stereo not drawn),6.2%,
CCOc1ccc(NC(=O)CSc2nc3c(c(=O)n2-c2ccccc2OC)SCC3)cc1,,17.8 µM (active)

Compound,"activity, negative = inhibition",Potency
CCOc1ccc(N(CC(=O)NCCc2ccc(OC)cc2)S(C)(=O)=O)cc1,-2.6%,
Cc1cc([N+](=O)[O-])c(N2CCC[C@@H]2C(=O)O)c([N+](=O)[O-])c1,3.99%,
Fc1ccc(N2CCN(Cc3cnc(Oc4ccc(Br)cc4)s3)CC2)cc1,-1.13%,
CCOP(=O)(OCC)C(Nc1ccc([N+](=O)[O-])cc1)c1ccc(Cl)cc1 (stereo not drawn),2.42%,
CCCCn1c(N)c(N2CCOCC2)c(=O)n(CC(=O)NCCc2ccccc2)c1=O,8.85%,
COC(=O)C1=C(C)N(c2ccc(Br)cc2)C(=O)/C1=C\c1ccco1,-6.89%,
CC(=O)c1ccc(OCCN2CCOCC2)cc1,,25.1 µM (active)
CCC(C)(C)n1nnnc1C(c1cccs1)N1CCN(Cc2ccccc2)CC1 (stereo not drawn),-3.94%,
CC1CCN(CCC(=O)Nc2ccccc2)CC1,5.39%,
CC(C)C(NC(=O)C1CCC(C(C)(C)C)CC1)C(=O)NCCCN1CCCCC1 (stereo not drawn),1.26%,
CC1CN(C(=S)SCC(=O)c2ccccc2)CC(C)O1 (stereo not drawn),0.843%,
Cc1cc(C)c(NC(=S)N2CCCC2C(=O)O)c(C)c1 (stereo not drawn),,22.4 µM (active)
O=C1c2ccccc2S(=O)(=O)N1CC(O)Cn1c2ccccc2c2ccccc21 (stereo not drawn),,14.1 µM (active)
O=C1C(=O)N(CCN2CCOCC2)C(c2ccccn2)/C1=C(/O)c1ccc(Cl)cc1 (stereo not drawn),,12.6 µM (active)
COc1ccc(CN(C)C(C)C(=O)NC2CCCc3ccccc32)cc1 (stereo not drawn),-6.38%,
CN(C)/C=C1/Nc2ccccc2C1=O,,25.1 µM (active)
O=[N+]([O-])c1ccccc1OCCCCN1CCCCC1,5.91%,
COc1cc(/C=C2/C(=O)ON=C2C)ccc1OCc1cccc(F)c1,,10 µM (active)
CCOC(=O)c1[nH]c2c(c1-c1ccccc1)C(=O)CC(c1ccc(Cl)cc1)C2 (stereo not drawn),8.72%,
CC(C)Nc1ncnc2c1nnn2Cc1ccccc1,,12.6 µM (active)
O=C(c1ccc(Cl)c(Cl)c1)N1CCCC1,2.43%,
CCOc1ccc(NC(=O)CN(C)CC(=O)NC(C)c2ccccc2)cc1OCC (stereo not drawn),-0.197%,

Compound,"activity, negative = inhibition",Potency
COc1cccc(CC2(CO)CCN(Cc3cnc(-c4cccc(C)c4)nc3)CC2)c1,-0.151%,
COCCNC(=O)CCCn1c(=O)c2ccccc2n(Cc2cccc([N+](=O)[O-])c2)c1=O,25.2%,
COc1ccc(/C=N/NC(=O)C(C)N(c2ccc(OC)cc2)S(C)(=O)=O)cc1 (stereo not drawn),0.102%,
CCCCC(O)(CCCC)C(=O)NN(C(=O)CCl)c1ccccc1,,3.98 µM (active)
CC(C)OC(=O)Cn1nc(C(F)(F)F)c2c1CCCC2,-4.53%,
N#CCC(=O)NC(=O)NCC1CC1,,3.98 µM (active) and 1.26 µM (active)
COc1ccccc1-c1nc(SC)n[nH]1,2.27%,
CC1CCCC(NC(=O)c2cccc(N3CCCC3=O)c2)C1C (stereo not drawn),-7.12%,
Cc1ccc(CNC(=O)c2cccnc2Cl)cc1,11.7%,
O=C(CC1SCCNC1=O)Nc1ccc(Cl)cc1 (stereo not drawn),9.61%,
Cc1csc(SCC(=O)Nc2sccc2C#N)n1,-1.71%,
Cc1ncn(C23CC4CC(CC(O)(C4)C2)C3)n1,4.89%,
Cc1cc(C(=O)COC(=O)C2CC2)c(C)n1-c1ccc(F)cc1,-3.14%,
Oc1cc2c(cc1O)CN(C(=S)NCCc1ccc(Cl)cc1)CCC2,,15.8 µM (active) and 20 µM (active)
O=C(O)c1cccc(S(=O)(=O)Nc2ccc(O)cc2Sc2nc3ccccc3s2)c1,,22.4 µM (active)
CCCn1c(N)c(C(=O)CSc2nnc(-c3cccnc3)n2-c2ccc(C)cc2C)c(=O)[nH]c1=O,-1%,
O=C(C/C(=N\NC(=O)c1ccccc1Br)C(F)(F)F)c1cccs1,-12.8%,
Cc1nonc1NC(=O)CSc1nc2ccccc2cc1C#N,4.78%,
O=C(Nc1ccncc1)c1cc2ccccc2o1,2.07%,
O=C(/C=C/c1ccc(Cl)cc1)Nc1ccc(S(=O)(=O)Nc2ncccn2)cc1,1.56%,
COc1cccc(N(CC(=O)N2CCc3ccccc3C2)S(C)(=O)=O)c1,3.68%,
O=C(Nc1cccc(F)c1)N1C2CCC1CC(O)(c1cccnc1)C2 (stereo not drawn),2.68%,

Compound,"activity, negative = inhibition",Potency
CCC1SC(CC)C(=O)N(CC(=O)NC2CCCCC2)C1=O (stereo not drawn),-2.09%,
COc1ccc(C(=O)Nc2cccnc2)cc1C(=O)Nc1cccnc1,8.94%,
Cn1nc(C(F)(F)F)c2cc(C(=O)N3CCOCC3)sc21,5.73%,
O=C1NC(=Nc2ccc(Cl)cc2)SC1Cc1cccc(Cl)c1Cl (stereo not drawn),17.6%,
CCOC(=O)N1CCN(C(=O)c2ccccc2N(Cc2ccccc2)S(=O)(=O)c2ccc(OC)cc2)CC1,3.86%,
COc1ccccc1N1CCN(C(=O)CN(Cc2ccc(Cl)cc2)S(C)(=O)=O)CC1,3.38%,
CCOC(=O)c1cnc(SCc2nc(N)nc(Nc3ccc(OC)cc3)n2)nc1N,8.96%,
Cc1cc(C)nc(N/N=C/c2c(C)oc3ccccc23)n1,1.58%,
Cc1ccc(-c2noc(CC(c3ccccc3)c3ccccc3)n2)cc1,-4.15%,
COc1cccc(OC)c1C(=O)Nc1ccc(N2CCCCC2)cc1,-1.34%,
COC(=O)c1cccc(-n2[nH]nnc2=S)c1,,2.82 µM (active)
CC(N=Cc1nc(-c2ccccc2)oc1O)c1ccccc1 (stereo not drawn),-0.118%,
S=C(NCc1cccnc1)Nc1ccc(Cl)cc1Cl,-4.79%,
CN(C(=O)COc1ncnc2c1cnn2-c1ccccc1)C1CCCCC1,-9.75%,
O=C(Nc1ccc(Cl)cc1)c1ccsn1,5.63%,
Cc1onc(-c2c(Cl)cccc2Cl)c1C(=O)c1c[nH]c(C(=O)NC2CC2)c1,2.22%,
CC(=O)OC(COc1ccc(F)cc1)Cn1cnc2ccccc21 (stereo not drawn),5.28%,
O=C(Nc1ccc(N2CCOCC2)nc1)c1c(F)cccc1F,7.81%,
CC(C)c1cnc(NC(=O)Cc2ccccc2)s1,-0.206%,
Cn1cnnc1SCC(=O)NNC(=O)COc1ccc(Br)cc1,9.24%,

# Source: PubChem BioAssay AID1030 (National Center for Advancing Translational Sciences (NCATS), 2008)
